This excerpt belongs to a sample that is enriched for hits.
TDP-43 tox inh – qHTS of TDP-43 Inhibitors: NCGC Sytravon Library Screen | 0.45% of 45,000 active | Potency, µM (highest dose often 46.1 µM), usual class: activators | yeast TDP-43 toxicity rescue, BacTiter-Glo growth, 24 h; active = well fitted activation curve with a large enough effect; also: nearly all actives have a fitted effect of over 55% in size
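TDP-43-expressing yeast, pregrown in raffinose, seeded at OD600 0.02 in galactose medium with compound for 24 hr at 30 deg C. Growth read by BacTiter-Glo luminescence, so rescue of toxicity appears as activation.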
Large screens that a line does not name were inactive.

NC(=S)N/N=C/c1ccc(-c2ccc(Cl)c(Cl)c2)o1	TDP-43 tox inh 11µM
CN(C(=O)c1cccc(COc2ccc(Cl)cc2Cl)c1)c1ccccc1	none
COc1ccc(-c2nc(CNS(=O)(=O)c3ccccc3)cs2)cc1	none
CCOC(=O)c1sc(NC(=O)C(C)Oc2ccc(OC)cc2)c(C(=O)OCC)c1C (centres undefined)	none
CC(=O)NC(c1cccc(F)c1)c1nc(-c2ccoc2)cs1 (centres undefined)	none
O=C(Cc1cccs1)Nc1nc2ccccc2s1	TDP-43 tox inh 15.8µM
CCc1nc2ccc(C(=O)NCc3ccc(OC)cc3)cn2c1N(C)C(=O)Cc1ccccc1	none
COc1ccc(Br)c2c1-c1nc(NC(=O)c3cccc(C)c3)sc1C2	none
O=C(O)c1cc(-c2ccc(/C=N/NC(=S)Nc3ccccc3)o2)ccc1Cl	none
CC1(C(=O)NS(=O)(=O)c2ccccc2)CCN1C(=O)Cc1cccs1 (centres undefined)	none
CC(C)c1ccc(NC(=O)C2Cc3c(-c4ccccc4Oc4ccccc4)ccnc3O2)cc1 (centres undefined)	none
CCc1sc(C(=O)Nc2ccc3nc(C)sc3c2)cc1C	TDP-43 tox inh 11µM
CCOC(=O)C1(C)CCCN1C(=O)c1cc(F)ccc1C (centres undefined)	none
CC(CN1CCOCC1)OC(=O)CCc1ccccc1 (centres undefined)	none
O=C(NCCc1ccccc1)c1ccc(-c2cccnc2)c2ccoc12	none
CCc1ccccc1NC(=O)CC1NCCNC1=O (centres undefined)	none
S=C(Nc1ccc(Cl)cc1)c1nc2ccccc2[nH]1	TDP-43 tox inh 10µM
CCN(CC)S(=O)(=O)c1ccc(NC(=O)CSc2ncnc3ccccc23)cc1	TDP-43 tox inh 22µM
Cc1ccc(Cl)cc1NC(=O)Cn1c(=O)oc2cc(S(=O)(=O)N3CCCC3)ccc21	none
N#C/C(=C\c1ccc(N2CCOCC2)o1)C(=O)Nc1ccc(O)cc1	none
CC1CC(OC(=O)c2ccccc2C(=O)c2ccc(Cl)cc2)C(=O)O1 (centres undefined)	none
COc1cc(CNC(=O)c2cc(-c3cc(F)ccc3OCC3CCCO3)n[nH]2)cc(OC)c1 (centres undefined)	none
CCN(CC)C(=O)c1ccc(COc2ccccc2Cl)o1	none
Cc1cccc(C)c1OCc1nc2c3cnn(-c4ccccc4F)c3ncn2n1	none
N#C/C(=C/c1ccc(N2CCOCC2)o1)c1ccc(Br)cc1	TDP-43 tox inh 14µM
Nc1cc(=O)[nH]c(SCC(=O)Nc2cccc(S(=O)(=O)N3CCCCC3)c2)n1	none
Cc1cc(C)c(S(=O)(=O)NCc2csc(-c3ccccc3)n2)c(C)c1	TDP-43 tox inh 22.4µM
COc1ccccc1-c1nc2cc3ccccc3cc2nc1-c1ccccc1OC	none
CN(c1ccccc1C(=O)O)S(=O)(=O)c1ccc2[nH]c(=O)oc2c1	none
Cc1ccccc1OCCSc1nc(C)c(Cc2ccccc2)c(=O)[nH]1	none
O=C(NCc1cccc(Cl)c1)c1ccc(-c2cccnc2)c2ccoc12	TDP-43 tox inh 14µM
Cc1nc2ccc(S(=O)(=O)NCC(=O)Nc3ccc(F)cc3F)cc2s1	none
CCCCOc1cccc(C2c3c(oc4ccccc4c3=O)C(=O)N2c2ccccn2)c1 (centres undefined)	none
Cn1c(=O)c2c(ncn2CCOc2ccc(Br)cc2)n(C)c1=O	TDP-43 tox inh 11µM
CCOc1ccc(NC(=S)NCc2nc3ccccc3[nH]2)cc1	none
Cc1ccc(NC(=O)CCCN2C(=O)COc3ccc(C)cc32)c(C)c1	none
CN(C)C(CNc1ncnc2sccc12)c1ccccc1 (centres undefined)	none
COc1ccccc1N1CCN(c2cnccn2)CC1	none
COc1ccccc1-c1cn(C(C)(C)C)nc1C	TDP-43 tox inh 11µM
COc1ccccc1-c1c(C)nn2c(C(F)(F)F)cc(-c3ccccc3)nc12	none
CCN(CC)S(=O)(=O)c1ccc2c(c1)N(CC(=O)Nc1c(C)cccc1C)C(=O)CO2	none
Cc1ccc(-c2nc(NC(=O)CSc3ncnc4sc5c(c34)CCC(C)C5)ns2)cc1 (centres undefined)	none
N/C(=N\OC(=O)CCCOc1ccccc1)c1ccc([N+](=O)[O-])cc1	none
Cc1nc2c(OCCN3C(=O)c4ccccc4C3=O)cccn2c1N(C)C(=O)CCC1CCCC1	none
COc1cc(/C=N/NC(=O)CN2CCCCC2)ccc1OCc1ccccc1	none
CC(NC(=O)/C=C/c1ccc(Br)cc1)c1ccccc1 (centres undefined)	none
COc1cc(/C=C2\C(=O)ON=C2c2ccccc2)cc(OC)c1OC	TDP-43 tox inh 11µM
O=S(=O)(NCc1csc(-c2ccccc2)n1)c1cccc(F)c1	none
COc1ccccc1CNC(=O)Cc1ccc(OC)c(OC)c1	none
O=C(Nc1ccc(F)c(Cl)c1)C1Cc2ccccc2CN1S(=O)(=O)c1ccc(F)cc1 (centres undefined)	none
CCCOc1ccc(CNC(=O)c2ccc3c(c2)N(Cc2ccccc2)CCS3)cc1	none
CCN(CC)S(=O)(=O)c1ccc(N2CCOCC2)c(NS(=O)(=O)c2cc(C(C)(C)C)ccc2C)c1	none
NS(=O)(=O)c1ccc(CCNC(=O)CSc2ncnc3ccccc23)cc1	none
Cc1ccc(-c2noc(-c3nnn(CC(=O)Nc4cc(Cl)ccc4C)c3N)n2)cc1	none
COc1ccc(CC(=O)O/N=C(\N)c2cccc([N+](=O)[O-])c2)cc1	none
Fc1ccc(Nc2ncnc3sccc23)cc1	TDP-43 tox inh 11.2µM
O=C(CSc1ncn[nH]1)NCCc1ccc(Cl)cc1Cl	none
C=CCNC(=O)Nc1ccc2nc(C)sc2c1	none
CCc1ccccc1NC(=O)Cn1nnc(-c2nc(-c3ccncc3)no2)c1N	none
O/N=C/c1ccc(OCc2ccccc2)c(Br)c1	TDP-43 tox inh 11.2µM
O=C(c1ccc(Cl)c(S(=O)(=O)N2CCCC2)c1)N1CCN(c2ccccc2F)CC1	none
OC[C@@H]1CN(Cc2ccc(-c3ccccc3)cc2)C[C@H](n2cnc3c(NCc4ccncc4)ncnc32)O1	none
Cc1csc(NC(=O)c2ccc3nc[nH]c3c2)n1	none
CCOc1ccc(CNC(=O)c2cc3oc4ccccc4c3n2C)cc1	none
COc1ccccc1OCC(=O)NCCSCc1ccccc1Cl	none
OC[C@H]1O[C@@H](c2nc(-c3ccc(CN4CCOCC4)cc3)no2)[C@H](O)[C@@H](O)[C@H]1O	none
COc1ccc(C(NC(=O)C2CCN(CCc3ccccc3)CC2)c2ccccn2)cc1 (centres undefined)	none
Cn1cc(-c2ccc(C(=O)NCc3cccc(Cl)c3)c3occc23)cn1	none
CC(C)c1ccc(/C=C/C(=O)O)cc1	TDP-43 tox inh 6.3µM
CCc1nc2ccc(C(=O)NCCCN3CCCC3=O)cn2c1N(CC)Cc1cccc(Br)c1	none
N/C(=N\OC(=O)c1ccc([N+](=O)[O-])cc1)c1cccnc1	none
CCCN1C(=O)S/C(=C/c2ccc(N3CCOCC3)o2)C1=O	none
CCc1nc2ccc(C(=O)NCc3ccccc3OC)cn2c1N(C)Cc1ccc(N(C)C)cc1	none
COc1ccc(-c2csc3ncnc(N4CCN(CCO)CC4)c23)cc1	none
COc1cccc(-c2nc3ccccc3s2)c1O	none
COc1ccccc1N(C)S(=O)(=O)c1ccc(C(=O)Nc2ccc(C)cc2C)cc1	none
COC(=O)c1ccc(COc2ccc(/C=N/O)cc2OC)o1	none
COc1cccc(NC(=O)Cn2c(=O)n(CC(=O)NCCc3ccccc3)c(=O)c3sccc32)c1	none
CN(Cc1ccccc1)c1oc(-c2ccco2)nc1C#N	TDP-43 tox inh 14µM
C/C(=N/NS(=O)(=O)c1ccc(C)cc1)[C@H]1C[C@@H]1c1ccccc1	none
COC(=O)c1ccc(NC(=O)Cn2cnc3c2c(=O)n(C)c(=O)n3C)cc1	none
CC(CN1CCOCC1)OC(=O)c1ccc(Br)cc1 (centres undefined)	TDP-43 tox inh 16µM
COc1ccccc1NC(=O)CN1C(=O)C(c2ccc(F)cc2)=NC1(C)C	none
